In PubChem BioAssay one finds composite z-score data, which are given here for 24 compounds.

For the test, the target named is E3 ubiquitin-protein ligase XIAP (Homo sapiens) (UniProt P98170). The test can be described thus: XIAP binders, primary screen, biophysical, small-molecule microarray, fluorescence 635 nm (AID 1181).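 Further: score merges 667 nm emission and signal to noise over triplicate slides.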 The note with it: small-molecule microarray binding, higher = more signal.
Chain of E3 ubiquitin-protein ligase XIAP (Homo sapiens) (P98170 whole entry, looked up): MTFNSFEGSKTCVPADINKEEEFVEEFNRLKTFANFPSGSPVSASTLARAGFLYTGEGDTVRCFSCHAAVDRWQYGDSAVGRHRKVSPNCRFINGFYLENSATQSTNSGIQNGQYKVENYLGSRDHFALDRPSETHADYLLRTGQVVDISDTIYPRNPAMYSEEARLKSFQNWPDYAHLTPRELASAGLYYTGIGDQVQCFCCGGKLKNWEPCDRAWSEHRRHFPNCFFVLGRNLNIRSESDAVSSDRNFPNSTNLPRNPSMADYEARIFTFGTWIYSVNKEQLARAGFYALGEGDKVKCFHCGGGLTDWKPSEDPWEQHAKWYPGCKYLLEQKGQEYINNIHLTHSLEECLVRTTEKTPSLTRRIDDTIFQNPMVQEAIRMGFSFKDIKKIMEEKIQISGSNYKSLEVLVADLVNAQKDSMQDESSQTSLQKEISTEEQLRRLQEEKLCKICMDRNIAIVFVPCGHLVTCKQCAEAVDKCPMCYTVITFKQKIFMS
In turn, `COCCOC(=O)N1C(=O)[C@@]2(c3cc(C#CCC(C(=O)OC)C(=O)OC)ccc31)[C@H](C(=O)N1CCN(c3ncccn3)CC1)[C@H]1C(=O)O[C@H](c3ccccc3)[C@H](c3ccccc3)N1[C@@H]2c1ccccc1OCCO` registered a composite z-score of -0.0749.
With `CN1C(=O)C2C=CC(C(O)c3ccccc3)N(N(c3ccccc3)c3ccccc3)C2C1=O` (centres undefined) the figure was 0.259.
With `COc1ccc([Si](C)(C)[C@H]2[C@H](CC(=O)N3Cc4ccccc4C[C@H]3CO)O[C@@]3(C(=O)N(Cc4cccc(N5CCC5=O)c4)c4ccccc43)[C@@H]2C)cc1` the figure was -0.0393; with `C=CCC(OC(C)=O)[C@@H]1[C@@H](N(Cc2ccc(-c3cccc(C(F)(F)F)c3)o2)C(=O)c2ccc(C)cc2)c2cc(OCCCO)ccc2N1C(=O)Cc1ccc2ccccc2c1` (some centres undefined), -0.0286; with `Oc1ccc2cc[n+](Cc3sc4ccccc4c3Cl)cc2c1`, -0.0095.
For `COC(=O)C(CC#Cc1ccc2c(c1)[C@]1(C(=O)N2)[C@H](c2ccc(OCCO)cc2)N2[C@H](c3ccccc3)[C@H](c3ccccc3)OC(=O)[C@H]2[C@@H]1C(=O)N1CCc2cc(OC)c(OC)cc2C1)C(=O)OC` the value was -0.227.
Turning to `COc1ccc(CCNC(=O)[C@@]2(Sc3ccc(C)cc3)CC(=O)N(C(C)C)[C@@H]2c2ccc(CO)cc2I)cc1`, the composite z-score came out at 0.0374.
For `CN(C)CCCC[C@@H]1NC(=O)[C@@H]2C[C@H](C(=O)NCCCCCCN)[C@H](c3cccc(OCCO)c3)N2C1=O` the value was 0.115; for `C=CCN1C(=O)[C@]2(O[C@H](CCn3cc([C@H](O)c4ccccc4)nn3)[C@@H]([Si](C)(C)c3ccc(OC)cc3)[C@@H]2C)c2ccccc21`, -0.104; for `COC(=O)C(CC#Cc1ccc2c(c1)[C@]1(C(=O)N2)[C@H](C(=O)Nc2nc3ccccc3s2)[C@H]2C(=O)O[C@H](c3ccccc3)[C@H](c3ccccc3)N2[C@@H]1c1ccc(O)cc1)C(=O)OC`, 0.208.
For `COc1cc2c(cc1O)C(c1cccs1)N(C)CC2` (centres undefined) the value was 0.0682; for `C=CC[C@]1(C(=O)NCc2ccccc2)N=C(c2ccc(OCCCO)cc2)O[C@H]1c1ccccc1N=[N+]=[N-]`, 0.0623.
With `O=C(c1ccccc1)N1Cc2ccccc2C[C@@]2(COC(c3ccc(OCCCO)cc3)=N2)C1=O` the figure was -0.231; with `C=C[C@H](C)[C@@H](OC(=O)Nc1ccc(OC)cc1)c1ccc(O)c2ccccc12`, -0.196.
`CCC(CC)C(O)C1C=CC2C(=O)NC(=O)C2N1Nc1ccc(Cl)cc1Cl` (centres undefined) returned a composite z-score of 0.0187.
The compound `COc1ccc(C#Cc2ccc3c(c2)[C@]2(C(=O)N3)[C@H](c3ccccc3OCCO)N3[C@H](c4ccccc4)[C@H](c4ccccc4)OC(=O)[C@H]3[C@@H]2C(=O)Nc2nc3ccccc3s2)cc1` came in with a composite z-score of 0.0471.
For `O=C(CS)NCCCCCCNC(=O)[C@@H]1C[C@@H]2C(=O)N[C@@H](Cc3ccccc3)C(=O)N2[C@@H]1c1cccc(OCCO)c1` the value was 0.0264.
For `CC(C)N1C(=O)c2ccccc2[C@](C)(C(=O)NCCN2CCOCC2)[C@@H]1c1ccc(CO)cc1` the value was 0.126; for `CCCC=C(CCC)[C@@H](NC(=O)c1cccs1)c1ccc(C(F)(F)F)cc1`, 0.309.
With `C[N+](C)(C)CCCCNC(=O)[C@@H]1C[C@@H]2C(=O)N[C@@H](Cc3ccccc3)C(=O)N2[C@@H]1c1cccc(OCCO)c1` the figure was -0.138.
Regarding `Cc1ccc(S[C@]2(C(=O)NC3CC3)CC(=O)N(Cc3ccccc3)[C@@H]2c2ccc(CO)cc2I)cc1`, the composite z-score is -0.252.
In turn, `CCOC(=O)C1=C[C@@H](C(C)(C)C)N(S(=O)(=O)c2ccc(C)cc2)[C@H]1c1ccc(F)cc1` gave a composite z-score of -0.02.
With `COc1ccc(C(O)C2C=CC3C(=O)N(Cc4ccccc4)C(=O)C3N2n2cnnc2)cc1OCc1ccccc1` (centres undefined) the figure was 0.035.
For `CC1CC/C=C\[C@H]2OC34C=CCN(C(C)(C)C)C(=O)[C@H]3N(CCO)C(=O)[C@@H]4C2C(=O)O1` (some centres undefined) the value was -0.309.
